Assay results published in PubChem BioAssay (EPA / NIEHS).
Calls of active or inactive are those of the source. Rule for the calls: active = hit-call score of the fitted dose curve at least 0.9, where 1 is the maximum; inactive = score below 0.9.

Tests used:
[1] = read-out: Monokine induced gamma interferon (MIG), CXCL9 (gene 4283); experiment: BSK_hDFCGF_MIG: BioMAP Diversity Plus: hDFCGF Assay for Monokine induced gamma interferon (MIG) Biomarker Activity (AID 2283063); settings: primary human foreskin fibroblasts; actives raise or lower the signal
Procedure, shortened: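 ELISA read-out of MIG from primary human dermal fibroblasts 24 h post-dosing. Gain or loss of signal fitted bidirectionally, DMSO as baseline.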

[2] = read-out: Matrix Metallopeptidase 1 (MMP1), MMP1 (gene 4312); experiment: BSK_hDFCGF_MMP1: BioMAP Diversity Plus: hDFCGF Assay for Matrix Metallopeptidase 1 (MMP1) Biomarker Activity (AID 2283064); settings: primary human foreskin fibroblasts; actives raise or lower the signal
Procedure, shortened: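 ELISA read-out of MMP1 from human foreskin fibroblasts (primary skin cells), 24 h post-dose. Gain or loss of signal was fitted bidirectionally versus DMSO negative control; cytotoxicity was checked by SRB in parallel cultures.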

[3] = read-out: Vascular cell adhesion molecule 1 (VCAM1), VCAM1 (gene 7412); experiment: BSK_hDFCGF_VCAM1: BioMAP Diversity Plus: hDFCGF Assay for Vascular cell adhesion molecule 1 (VCAM1) Biomarker Activity (AID 2283065); settings: primary human foreskin fibroblasts; actives raise or lower the signal;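 for AC50: VCAM-1 protein level quantified by ELISA after 24 h chemical exposure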
Procedure, shortened: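 Primary human foreskin fibroblasts (hDFCGF system) were dosed with chemical and VCAM-1 was measured by ELISA 24 h later. Bidirectional curve fitting used DMSO as negative control and activity baseline.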

[4] = read-out: Plasminogen activator inhibitor-1 (PAI1), SERPINE1 (gene 5054); experiment: BSK_hDFCGF_PAI1: BioMAP Diversity Plus: hDFCGF Assay for Plasminogen activator inhibitor-1 (PAI1) Biomarker Activity (AID 2283066); settings: primary human foreskin fibroblasts; actives raise or lower the signal
Procedure, shortened: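 PAI-1 levels in human dermal foreskin fibroblasts were quantified by ELISA 24 h after dosing, with gain or loss analysed against DMSO. Overt cytotoxicity was checked by sulforhodamine B total-protein staining in parallel cultures.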

[5] = read-out: Intercellular Adhesion Molecule 1 (ICAM1), ICAM1 (gene 3383); experiment: BSK_KF3CT_ICAM1: BioMAP Diversity Plus: KF3CT Assay for Intercellular Adhesion Molecule 1 (ICAM1) Biomarker Activity (AID 2283067); settings: primary human keratinocytes with fibroblasts; actives raise or lower the signal
Procedure, shortened: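 Human keratinocyte plus foreskin fibroblast primary co-culture was exposed to chemical for 24 h. ICAM-1 was then quantified by ELISA, and the data were fit bidirectionally against DMSO as the negative control and baseline.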

[6] = BSK_KF3CT_SRB: Viability Assessment in the BioMAP Diversity Plus: KF3CT Assay (AID 2283069); settings: primary human keratinocytes with fibroblasts;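 note: read 24 h after compound addition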
Procedure, shortened: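 SRB read-out at 560 nm (0.1% stain, TCA-fixed cells) gauges overt cytotoxicity in a human skin keratinocyte–fibroblast co-culture 24 h post-dosing. Signal change was fitted bidirectionally relative to DMSO control.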

[7] = read-out: Interleukin-1 alpha (IL1a), IL1A (gene 3552); experiment: BSK_KF3CT_IL1a: BioMAP Diversity Plus: KF3CT Assay for Interleukin-1 alpha (IL1a) Biomarker Activity (AID 2283070); settings: primary human keratinocytes with fibroblasts; actives raise or lower the signal
Procedure, shortened: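 Primary skin co-culture (keratinocytes, foreskin fibroblasts), 24 h exposure; ELISA for IL-1a; bidirectional curve fit vs DMSO.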

[8] = read-out: Transforming growth factor beta 1 (TGFb1), TGFB1 (gene 7040); experiment: BSK_KF3CT_TGFb1: BioMAP Diversity Plus: KF3CT Assay for Transforming growth factor beta 1 (TGFb1) Biomarker Activity (AID 2283072); settings: primary human keratinocytes with fibroblasts; actives raise or lower the signal
Procedure, shortened: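 ELISA quantifies TGF-b1 at 24 h post-dose in a primary human skin co-culture of keratinocytes and fibroblasts, with gain or loss judged against DMSO. Parallel SRB total-protein staining flags overt cytotoxicity.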

[9] = read-out: C-C motif chemokine 2 (Homo sapiens) (UniProt P13500); experiment: BSK_KF3CT_MCP1: BioMAP Diversity Plus: KF3CT Assay for Monocyte Chemoattractant Protein 1 (MCP1/CCL2) Biomarker Activity (AID 2283073); settings: primary human keratinocytes with fibroblasts; actives raise or lower the signal
Procedure, shortened: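 Human keratinocyte plus foreskin fibroblast primary co-culture exposed to chemical for 24 h. MCP-1 levels measured by ELISA. Bidirectional curve fitting relative to DMSO negative control as baseline.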

[10] = read-out: Matrix Metallopeptidase 9 (MMP9), MMP9 (gene 4318); experiment: BSK_KF3CT_MMP9: BioMAP Diversity Plus: KF3CT Assay for Matrix Metallopeptidase 9 (MMP9) Biomarker Activity (AID 2283074); settings: primary human keratinocytes with fibroblasts; actives raise or lower the signal;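 for AC50: MMP9 protein level quantified by ELISA in the co-culture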
Procedure, shortened: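 ELISA read-out of MMP-9 at 24 h post-dosing in a co-culture of human skin keratinocytes and foreskin fibroblasts. Gain or loss of signal was fitted in both directions against DMSO.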

[11] = read-out: urokinase plasminogen activator (uPA), PLAU (gene 5328); experiment: BSK_KF3CT_uPA: BioMAP Diversity Plus: KF3CT Assay for urokinase plasminogen activator (uPA) Biomarker Activity (AID 2283075); settings: primary human keratinocytes with fibroblasts; actives raise or lower the signal
Procedure, shortened: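 Skin co-culture (keratinocytes + foreskin fibroblasts), human primary; 24 h post-dose; uPA by ELISA; gain/loss fit vs DMSO baseline.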

[12] = read-out: CD40, CD40 (gene 958); experiment: BSK_LPS_CD40: BioMAP Diversity Plus: LPS Assay for CD40 Biomarker Activity (AID 2283076); settings: primary human HUVEC with PBMC; actives raise or lower the signal
Procedure, shortened: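 Primary human umbilical vein endothelial cells co-cultured with peripheral blood mononuclear cells, LPS-stimulated, were dosed with chemical and read 24 h later. CD40 levels were measured by ELISA and fitted bidirectionally against DMSO as negative control and baseline.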

[13] = read-out: E-selectin (Homo sapiens) (UniProt P16581); experiment: BSK_LPS_Eselectin: BioMAP Diversity Plus: LPS Assay for Eselectin Biomarker Activity (AID 2283077); settings: primary human HUVEC with PBMC; actives raise or lower the signal
Procedure, shortened: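 Human umbilical vein endothelial cells co-cultured with peripheral blood mononuclear cells under LPS stimulation; E-selectin measured by ELISA 24 h after chemical dosing. Activity fitted bidirectionally against DMSO as negative control and baseline.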

[14] = read-out: Interleukin-8 (IL8), CXCL8 (gene 3576); experiment: BSK_LPS_IL8: BioMAP Diversity Plus: LPS Assay for Interleukin-8 (IL8) Biomarker Activity (AID 2283078); settings: primary human HUVEC with PBMC; actives raise or lower the signal
Procedure, shortened: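 Human umbilical vein endothelial cells co-cultured with PBMC were stimulated with LPS; IL-8 levels were measured by ELISA 24 h after chemical dosing. Activity was fitted bidirectionally against DMSO as negative control and baseline.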

[15] = BSK_LPS_SRB: Viability Assessment in the BioMAP Diversity Plus: LPS Assay (AID 2283079); settings: primary human HUVEC with PBMC;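 note: total protein by sulforhodamine B absorbance as a cytotoxicity measure; measured one day after compound addition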
Procedure, shortened: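 Human umbilical vein endothelial cells co-cultured with PBMC (LPS system) were dosed for 24 h. Total protein was stained with 0.1% sulforhodamine B after 10% TCA fixation, read at 560 nm, and fitted bidirectionally against DMSO baseline.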

[16] = read-out: Interleukin-1 alpha (IL1a), IL1A (gene 3552); experiment: BSK_LPS_IL1a: BioMAP Diversity Plus: LPS Assay for Interleukin-1 alpha (IL1a) Biomarker Activity (AID 2283080); settings: primary human HUVEC with PBMC; actives raise or lower the signal
Procedure, shortened: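 Human umbilical vein endothelial cells co-cultured with peripheral blood mononuclear cells were LPS-stimulated and exposed to test chemicals for 24 h. IL-1 alpha was quantified by ELISA, with bidirectional curve fitting against DMSO as the negative control and baseline.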

[17] = read-out: Monocyte Chemoattractant Protein-1 (MCP1), CCL2 (gene 6347); experiment: BSK_LPS_MCP1: BioMAP Diversity Plus: LPS Assay for Monocyte Chemoattractant Protein-1 (MCP1) Biomarker Activity (AID 2283081); settings: primary human HUVEC with PBMC; actives raise or lower the signal;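 for AC50: co-culture stimulated with LPS; secreted MCP-1 protein quantified by ELISA in culture supernatant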
Procedure, shortened: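 HUVEC plus PBMC co-culture (human primary cells, LPS system) exposed to test chemical for 24 h; MCP-1 measured by ELISA. Bidirectional curve fitting against DMSO baseline; parallel SRB total-protein staining flags overt cytotoxicity.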

[18] = BSK_LPS_PGE2: BioMAP Diversity Plus: LPS Assay for Prostaglandin E2 (PGE2) Biomarker Activity (AID 2283082); settings: primary human HUVEC with PBMC; actives raise or lower the signal
Procedure, shortened: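 PGE2 release measured by ELISA in an LPS-activated co-culture of human umbilical vein endothelial cells and peripheral blood mononuclear cells, read at 24 h post-dosing. DMSO served as baseline for bidirectional curve fitting.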

[19] = read-out: TIMP metallopeptidase inhibitor 2 (TIMP2), TIMP2 (gene 7077); experiment: BSK_KF3CT_TIMP2: BioMAP Diversity Plus: KF3CT Assay for TIMP metallopeptidase inhibitor 2 (TIMP2) Biomarker Activity (AID 2283071); settings: primary human keratinocytes with fibroblasts; actives raise or lower the signal
Procedure, shortened: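 TIMP-2 measured by ELISA at 24 h in human keratinocyte/fibroblast primary co-cultures exposed to chemicals. Both increases and decreases were fitted against DMSO. Parallel cultures were stained with SRB for total protein as an overt-cytotoxicity check.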

[20] = read-out: Interferon-gamma inducible Protein 10 (IP10), CXCL10 (gene 3627); experiment: BSK_KF3CT_IP10: BioMAP Diversity Plus: KF3CT Assay for Interferon-gamma inducible Protein 10 (IP10) Biomarker Activity (AID 2283068); settings: primary human keratinocytes with fibroblasts; actives raise or lower the signal
Procedure, shortened: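 KF3CT co-culture (keratinocytes + foreskin fibroblasts), 24 h compound, IP-10 by ELISA; bidirectional fit vs DMSO baseline.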

E-selectin (Homo sapiens), sequence (P16581 whole entry, looked up): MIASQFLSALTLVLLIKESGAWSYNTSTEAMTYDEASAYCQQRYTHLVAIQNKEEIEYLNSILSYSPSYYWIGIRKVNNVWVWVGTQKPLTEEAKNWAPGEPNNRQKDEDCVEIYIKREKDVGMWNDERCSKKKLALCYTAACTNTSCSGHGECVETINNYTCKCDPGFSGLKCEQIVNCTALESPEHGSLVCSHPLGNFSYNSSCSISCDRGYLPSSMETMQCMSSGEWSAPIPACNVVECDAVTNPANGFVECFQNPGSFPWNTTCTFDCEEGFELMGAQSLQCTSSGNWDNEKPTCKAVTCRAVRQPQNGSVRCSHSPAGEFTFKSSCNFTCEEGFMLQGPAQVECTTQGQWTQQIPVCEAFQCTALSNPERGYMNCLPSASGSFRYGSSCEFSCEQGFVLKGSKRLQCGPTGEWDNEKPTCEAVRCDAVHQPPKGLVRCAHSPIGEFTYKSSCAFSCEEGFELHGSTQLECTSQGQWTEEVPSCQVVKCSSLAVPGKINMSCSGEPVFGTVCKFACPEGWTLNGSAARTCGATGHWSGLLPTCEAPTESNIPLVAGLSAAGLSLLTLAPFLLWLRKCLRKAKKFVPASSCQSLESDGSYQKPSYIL

With `[Cl][Sn]([c]1ccccc1)([c]1ccccc1)[c]1ccccc1` the AC50 [1] was 85.5 nM (active), the AC50 [2] was 103 nM (active) and the AC50 [3] was 99.6 nM (active). For the same compound, the AC50 [4] was 114 nM (active), the AC50 [5] was 334 nM (active) and the AC50 [6] was 183 nM (active). For the same compound, the AC50 [7] was 127 nM (active), the AC50 [8] was 62.2 nM (active) and the AC50 [9] was 190 nM (active). The AC50 [10] was 69.2 nM (active), the AC50 [11] was 168 nM (active) and the AC50 [12] was 117 nM (active). For the same compound, the AC50 [13] was 305 nM (active), the AC50 [14] was 577 nM (active) and the AC50 [15] was 1080 nM (active). For the same compound, the AC50 [16] was 154 nM (active), the AC50 [17] was 258 nM (active) and the outcome [18] was “inactive”.

For `CC(C)O.CC(C)O.OCCN(CCO)CCO.OCCN(CCO)CCO.[Ti]`, the AC50 [1] was 30600 nM (active), the AC50 [2] was 24800 nM (active) and the outcome [3] was “inactive”. For the same compound, the outcome [4] was “inactive”, the outcome [5] was “inactive” and the outcome [6] was “inactive”. For the same compound, the outcome [7] was “inactive”, the outcome [19] was “inactive” and the outcome [8] was “inactive”. The outcome [9] was “inactive”, the outcome [10] was “inactive” and the outcome [11] was “inactive”. The outcome [12] was “inactive”, the outcome [13] was “inactive” and the outcome [14] was “inactive”. The outcome [15] was “inactive”, the outcome [16] was “inactive” and the outcome [17] was “inactive”. The outcome [18] was “inactive”.

For `CC(C)(C)c1ccccc1O`, the outcome [1] was “inactive”, the outcome [2] was “inactive” and the outcome [3] was “inactive”. The outcome [4] was “inactive”, the outcome [5] was “inactive” and the outcome [20] was “inactive”. The outcome [6] was “inactive”, the outcome [9] was “inactive” and the outcome [10] was “inactive”. For the same compound, the outcome [12] was “inactive”, the outcome [13] was “inactive” and the outcome [14] was “inactive”. The outcome [15] was “inactive”, the outcome [16] was “inactive” and the AC50 [17] was 3180 nM (active). For the same compound, the outcome [18] was “inactive”.

In the case of `Nc1c(Oc2ccccc2)cc(O)c2c1C(=O)c1ccccc1C2=O`, the AC50 [1] is reported as 15600 nM (active), the outcome [2] is reported as “inactive” and the AC50 [3] is reported as 15800 nM (active). The outcome [4] was “inactive”, the outcome [5] was “inactive” and the outcome [20] was “inactive”. The outcome [6] was “inactive”, the AC50 [19] was 549 nM (active) and the outcome [9] was “inactive”. For the same compound, the outcome [10] was “inactive”, the outcome [11] was “inactive” and the outcome [12] was “inactive”. The outcome [13] was “inactive”, the outcome [14] was “inactive” and the outcome [15] was “inactive”. The outcome [16] was “inactive”, the outcome [17] was “inactive” and the outcome [18] was “inactive”.
